Test results taken from PubChem BioAssay AID1053125 (Broad Institute, 2014).
Results with a measured potency or affinity are listed apart. A number with no mark means an inactive call.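 Rule for the calls: active = viability loss whose fitted half-maximal concentration is at most twice the top valid tested dose; inconclusive = flat curve with 30 to 70% loss, or poor fit; inactive = the rest.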

experiment: viability loss in HepG2 liver cells – cell-based, ATP luminescence, cherry-pick, set 6, cytotoxicity control, dose response (AID 1053125); settings: ATP luminescence (CellTiter-Glo), 72 h; series mostly up to 26 µM; activity change, negative = cytotoxicity: at the top concentration;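 note: negative values mean loss of viability signal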

| SMILES | activity change, negative = cytotoxicity [%] |
| --- | --- |
| N#CC1=C(N)Oc2cc(O)ccc2C1c1ccc2c(c1)OCO2 (stereo not drawn) | -4.19 |
| CC12CC(c3ccccc3O1)C(C(=O)OCc1ccccc1)C(=O)N2 (stereo not drawn) | -4.78 |
| CC(C)OP(=O)(O)NC(=O)c1ccccc1 | -5.2 |
